DT40 TDP1 CPT: DT40-hTDP1 cell growth loss with CPT. chicken DT40 Tdp1-/-;hTDP1 cells + 20 nM CPT, ATP luminescence, 48 h. Potency, µM (series often up to 46.2 µM), for the others: at the highest dose activity change, negative = growth inhibition, usual class: inhibitors. AID 686979. hit rate 12% among 420,000; further: nearly all actives have a fitted effect of over 55% in size
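Chicken DT40 Tdp1-/- cells complemented with human TDP1, 400 cells/well, exposed to compounds plus 20 nM camptothecin for at least 48 h at 37 C; viability read as ATP content by CellTiter-Glo luminescence.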
RORgamma inh: blocks mouse ROR gamma transcriptional activity | P51450 | Drosophila S2 Gal4-RORgamma UAS-luciferase reporter, 20 h | Potency, µM (top dose mostly 53.6 µM), without a hit: at the highest dose activity change, negative = inhibition, hits mostly inhibitors | hit rate 5.4% among 310,000 | AID 2551; further: nearly all actives have a fitted effect of over 60% in size
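Luciferase reporter read in Schneider cells carrying Gal4-RORγ (mouse) and UAS-Photinus luciferase; cells given compound 1 h before 700 uM copper sulfate induction, then incubated 20 h at ambient temperature.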
ALOX12 inh: inhibitors of human 12S-lipoxygenase ALOX12; purified 12hLO, xylenol orange hydroperoxide absorbance; Potency, µM (highest dose often 108 µM), inactives show top-dose activity change, negative = inhibition, actives largely listed as inhibitors; hit rate 1.1% among 580,000; AID 1671190
Target sequence (P18054 whole entry, looked up): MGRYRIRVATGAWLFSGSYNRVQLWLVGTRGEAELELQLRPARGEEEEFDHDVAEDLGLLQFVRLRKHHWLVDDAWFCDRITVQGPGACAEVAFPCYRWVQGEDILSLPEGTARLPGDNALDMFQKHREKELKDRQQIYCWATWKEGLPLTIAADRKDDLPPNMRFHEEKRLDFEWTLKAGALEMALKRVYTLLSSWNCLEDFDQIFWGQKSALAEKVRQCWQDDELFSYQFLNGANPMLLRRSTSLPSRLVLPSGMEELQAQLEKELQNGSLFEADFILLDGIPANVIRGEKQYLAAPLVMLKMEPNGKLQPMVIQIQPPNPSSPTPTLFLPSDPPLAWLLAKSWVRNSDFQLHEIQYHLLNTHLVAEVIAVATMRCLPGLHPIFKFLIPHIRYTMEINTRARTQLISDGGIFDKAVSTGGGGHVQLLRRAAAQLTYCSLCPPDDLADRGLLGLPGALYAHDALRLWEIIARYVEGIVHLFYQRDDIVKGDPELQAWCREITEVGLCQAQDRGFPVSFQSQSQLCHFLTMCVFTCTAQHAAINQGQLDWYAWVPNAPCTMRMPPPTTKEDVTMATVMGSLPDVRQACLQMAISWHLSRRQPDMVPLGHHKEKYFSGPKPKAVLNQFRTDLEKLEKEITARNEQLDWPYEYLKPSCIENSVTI
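Hydroperoxide product was detected by ferrous iron/xylenol orange as the 573 to 405 nm absorbance ratio. Arachidonic acid at 40 uM (final) was turned over for 30 min at room temperature by 150 nM human 12hLO, pH 7.0 Hepes buffer, after 15 min compound preincubation.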
ELG1 DNA repair: ELG1-dependent DNA repair inhibition | HEK293T ELG1-luciferase reporter, luminescence, 16 h; DNA damage induced by 5-fluorouridine | hit rate 2.3% among 330,000 | AID 504467 | Potency, µM (highest dose often 46.1 µM), inactives show at the top dose activity change, negative = inhibition, hits mostly inhibitors; further: nearly all actives have a fitted effect of over 55% in size
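Luminescence from the luciferase reporter, measured 30 min after ONE-Glo reagent at room temperature, was the read-out. Beforehand, 2,000 cells per well were exposed for 16 hr at 37 °C to 5-fluorouridine together with compound or vehicle.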
TDP1 cell noCPT: qHTS for Inhibitors of human tyrosyl-DNA phosphodiesterase 1 (TDP1): qHTS in cells in absence of CPT. DT40 Tdp1-/- hTDP1 cells, no CPT, ATP luminescence, 48 h. Potency, µM (doses to about 46.2 µM), for inactives: at the top dose activity change, negative = growth inhibition, usual class: inhibitors. hit rate 15% among 420,000. AID 686978, 2013; further: nearly all actives have a fitted effect of over 55% in size
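Compound effects on proliferation are scored in DT40 Tdp1-/-;hTDP1 cells in the absence of CPT. ATP levels (CellTiter-Glo luminescence) are recorded after a ≥48 hr, 37 °C incubation.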
Gal4-VP16 FLuc: Gal4-VP16 reporter inhibition counter-screen; Drosophila S2 Gal4-VP16 UAS-luciferase, luminescence, 20 h; Potency, µM (titrated, usually from 53.6 µM), inactives show at the top dose activity, negative = inhibition, usual class: inhibitors; hit rate 3.5% among 310,000; AID 2546;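 further: Gal4-VP16 expression switched on by copper sulfate through the metallothionein promoter; nearly all actives have a fitted effect of over 50% in size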
Active calls of the source: *; ? = inconclusive; . = no result shown; [ ] = remark or other dose. The list is not random: actives were taken first. Their share in the collection is about 15%. The call rests on the fitted dose curve; in most records, active means well fitted curve in the direction sought with a large enough effect; inconclusive means small, poorly fitted or top-dose-only effect, or another doubt; inactive means no such curve, though single readings can be large; an effect the other way counts as inactive or inconclusive. On the % scale 0 is the no-effect control and ±100 the full control effect; potency means the concentration at half of the fitted maximal effect.

SMILES	DT40 TDP1 CPT	RORgamma inh	ALOX12 inh	ELG1 DNA repair	TDP1 cell noCPT	Gal4-VP16 FLuc
COc1ccc(CNc2nc3ccccc3c3nc(-c4ccccc4)nn23)cc1	-8%	.	-18%	.	12µM*	.
COc1ccc(Oc2c(C)oc3cc(OCC(=O)c4ccccc4)ccc3c2=O)cc1	.	.	27%	.	.	.
O=[N+]([O-])c1ccc(/C=N/N=C(c2ccccc2)c2ccccc2)cc1	.	.	-1%	.	.	.
OC[C@@H]1O[C@H](CNC2CCOCC2)[C@H](N2CCN(c3ccc(F)cc3)CC2)[C@@H]1O	.	.	-6%	.	.	.
COc1cccc(N(CC(=O)N2CCN(Cc3ccccc3)CC2)S(C)(=O)=O)c1	-21%	.	-4%	.	-24%	.
CCC1CCC(C(=O)Nc2ccc3ccccc3c2)CC1 (stereo not drawn)	.	.	47%	.	.	.
O=C(Nc1ccc(F)cc1)c1ccc2c(c1)OCCN(c1ccccc1)C2	.	.	-6%[176 µM]	.	.	.
COc1ccc(-c2onc(C)c2C)cc1S(=O)(=O)N(C)Cc1ccccc1	21µM*	.	-4%	.	23µM*	.
Cc1nc(-c2cn(C3CCCN(C(=O)c4cccc(Cl)c4)C3)nn2)no1 (stereo not drawn)	.	.	1%	.	.	.
C=C(C)CNC(=S)NN=C1c2ccccc2-c2ccccc21	?	3.2µM*	.	-12%	?	?
Cn1c(=O)c2c3c(sc2n2c(SCc4ccc5c(c4)OCO5)nnc12)COC(C)(C)C3	.	7%	.	0%	.	-2%
CCOC(=O)N1CCN(Cc2nc3c(c(=O)n(C)c(=O)n3C)n2Cc2ccc(F)cc2)CC1	?	?	22%	?	?	-13%
O=C1C(=O)N(CCN2CCOCC2)C(c2ccc(F)cc2)/C1=C(\O)c1ccc(Br)cc1 (stereo not drawn)	.	.	-3%	.	.	.
COC(=O)c1[nH]c2cc(OC)c(OC)cc2c1NC(=O)CN1CCN(Cc2ccccc2)CC1	.	-28%	.	1.6µM*	.	-21%
Cc1ccc(C(=O)COc2ccccc2-c2ccccc2)cc1	23µM*	?	5%	1%	26µM*	?
COc1cc(OC)c(C(=O)Nc2cc(C(C)(C)C)on2)cc1OC	.	.	-8%	.	.	.
Cc1ccc(-c2ccc(/C=C3\C(=O)ON=C3c3ccccc3)o2)c([N+](=O)[O-])c1	8.2µM*	?	4.5µM*	?	16µM*	16µM*
COc1ccc(NC(=O)C2CC2)cc1S(=O)(=O)N1CCOCC1	4%	.	17%	23%	-12%	.
COc1ccc(Cl)cc1NC(=O)Cn1c(=O)c(-c2ccccc2NC(C)=O)nc2ccccc21	13µM*	.	-3%	.	15µM*	.
COc1cc(OC)c(/C=C2\SC(=O)N(CC(=O)Nc3ccccc3F)C2=O)c(OC)c1	?	-3%[1.91 µM]	-9%	-5%	21µM*	-23%
COc1ccccc1Nc1nn2c(=O)c3ccc(C(=O)NCc4cccnc4)cc3nc2s1	.	0%	.	6%	.	0%
CCOc1ccc(OCCOc2ccc(/C=C/C(=O)O)cc2OCC)cc1	34%	?	-6%	-2%	3%	10%
COCc1c(C(=O)N2CCN(c3ccccc3C)CC2)oc2ccccc12	21µM*	.	118%	?	?	.
NC(=NCc1ccccc1)NC(=O)c1nc(Cl)c(N)nc1N	10µM*	-12%	?	.	23µM*	6%
Cc1c(C(=O)Nc2ccncc2)sc2nc(-c3ccccc3)cn12	18µM*	-14%	30%	13µM*	10µM*	?
SMILES	DT40 TDP1 CPT	RORgamma inh	ALOX12 inh	ELG1 DNA repair	TDP1 cell noCPT	Gal4-VP16 FLuc
COc1ccc(N2CCN(C(=O)c3ccc(F)cc3)CC2)c([N+](=O)[O-])c1	-13%	?	0%	?	21µM*	?
O=C(Cn1c(=O)c2c(ncn2Cc2ccccc2)n(Cc2ccccc2)c1=O)Nc1ccccc1F	.	.	-2%	.	.	.
O=C(CCc1cccnc1)Nc1nc(-c2ccc3c(c2)CCO3)cs1	.	.	-5%	.	.	.
N#CCCN(C(=O)CSc1nc(CN2CCOCC2)nc2ccccc12)c1ccccc1F	.	.	-8%	.	.	.
COc1ccc(-c2nc(C(=O)NCC3CCCO3)cc3c2[nH]c2ccccc23)cc1 (stereo not drawn)	2.1µM*	?	-2%	?	2.1µM*	-15%
Cc1cccc(OCc2nc(CC(=O)Nc3ccc(C)cc3C)cs2)c1	15µM*	.	-29%	.	?	.
CCCn1c(=O)c2c(nc3n2CCCN3CCc2ccccc2)n(C)c1=O	?	?	5%	?	?	-1%
O=C(Nc1nc2c(s1)CCCC2)c1cccs1	?	?	-1%	?	21µM*	?
COc1ccccc1Nc1ncc(C(=O)N2CCN(Cc3ccc(OC)c(OC)c3OC)CC2)c2ccccc12	18µM*	43%	12%	?	?	22%
COc1ccc(NC(C)=O)cc1NC(C)c1nc2sc(C)c(C)c2c(=O)[nH]1 (stereo not drawn)	7%	10µM*	-12%	21µM*	-4%	-3%
O=C(Nc1ncccc1O)c1ccc2c(c1)OCCO2	23µM*	.	0%	?	15µM*	.
CCOC(=O)c1sc2c(c1C)C(c1cccs1)C1=C(CCCC1=O)N2 (stereo not drawn)	?	39%	-3%	?	16µM*	-1%
COC(=O)c1cc(CN)cs1	.	.	-13%	.	.	.
Cc1ccc(CNC(=O)CCc2ncc(-c3ccc(Cl)cc3Cl)o2)cc1	.	.	-18%	.	.	.
N#Cc1nc(COc2ccccc2)oc1NCc1cccnc1	.	.	5%	.	.	.
CC(C)(C)NC(=O)CC(NC(=O)c1ccccc1Cl)c1ccccc1 (stereo not drawn)	.	.	-5%	.	.	.
CC(C)NC(=O)N(C1CC1)C1CCOC2(CCN(C(=O)Cc3ccccc3)CC2)C1 (stereo not drawn)	.	.	19%	.	.	.

Screens from PubChem BioAssay.
